These results are taken from PubChem BioAssay.

The source made the active and inactive calls.

Assay [1] can be described thus: small molecules captured by biotinylated probe aFSTL3 – biochemical, small-molecule microarray, fluorescence 635/667, stem cell growth factor project, primary screen (AID 1064).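 Further: measures binding of the biotinylated anti-FSTL3 antibody to printed compounds.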 The settings on record: higher = more signal.
A short description of assay [2]: binders from COS7 lysate, DM2A8 probe, primary screen, torsin A project, cell lysate, small-molecule microarray, fluorescence 635/667 (AID 1065). To be noted: higher = more signal, COS7 lysate expressing mutant human TOR1A.
Assay [3] can be described thus: small molecules captured by biotinylated probe aFGF2 – biochemical, small-molecule microarray, fluorescence 635/667, stem cell growth factor project, primary screen (AID 1067).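 Further: measures binding of biotinylated aFGF2 protein to printed compounds on slides; z-score merges feature fluorescence and signal-to-noise across triplicate slides.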 To be noted: higher = more signal.
Assay [4] is described as follows: small molecules captured by biotinylated probe aFGF10 – biochemical, small-molecule microarray, fluorescence 635/667, stem cell growth factor project, primary screen (AID 1071).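 Further: score merges 667 nm spot intensity and signal to noise from triplicate slides.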 To be noted: higher = more signal.
Assay [5] addresses Neurogenic locus notch homolog protein 2 (Homo sapiens) (UniProt Q04721). Put plainly: small molecules binding Notch2 protein – biochemical, small-molecule microarray, 635 nm fluorescence, stem cell growth factors, primary screen (AID 1073). To be noted: higher = more signal.
Assay [6] has as its target Pro-neuregulin-1, membrane-bound isoform (Homo sapiens) (UniProt Q02297). Put plainly: small molecules binding neuregulin-1 protein – biochemical, small-molecule microarray, fluorescence 635/667, psychiatric disease protein project, primary screen (AID 1075).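 Further: score combines 667 nm spot fluorescence with signal to noise.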 To be noted: NRG1 binding, 635 nm fluorescence, higher = more signal.
Assay [7] relates to Neuregulin-1 EGF-like domain. Put plainly: small molecules binding NRG1 EGF domain – biochemical, small-molecule microarray, 635 nm fluorescence, primary screen (AID 1081).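 Further: binding of the protein to compounds printed on small-molecule microarray slides.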 To be noted: higher = more signal.
Assay [8] is described as follows: FRG1 expression reporter modulators in myotubes – cell-based, C2C12 myotubes, firefly/Renilla luciferase, luminescence, FRG1 inhibition for FSHD, primary screen (AID 1084). The settings on record: FRG1 promoter luciferase, higher = more signal, called active from +8 up or from −8 down.
Assay [9] is described as follows: small molecules captured by biotinylated probe aFST – biochemical, small-molecule microarray, fluorescence 635/667, stem cell growth factor project, primary screen (AID 1086).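 Further: score merges 667 nm fluorescence with signal-to-noise of each printed compound spot.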 The settings on record: higher = more signal.
The nature of assay [10]: binders of probe aHhip on microarray, primary screen, stem cell growth factor project, biochemical, small-molecule microarray, fluorescence 635/667 (AID 1087).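 Further: score merges spot fluorescence at 667nm with spot signal to noise ratio.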 The settings on record: higher = more signal.
The subject of assay [11] is PRMT1 (protein arginine N-methyltransferase 1). Description: small molecules binding arginine methyltransferase PRMT1 – biochemical, small-molecule microarray, 635 nm fluorescence, primary screen (AID 1088).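 Further: binding of Prmt1 protein to compounds spotted on small-molecule microarray slides.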 The settings on record: higher = more signal.
The nature of assay [12]: growth effects on S. cerevisiae YJM789 – YJM789 clinical isolate, OD600, 24 h, basal, primary screen (AID 1089).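 Further: growth of clinical yeast isolate S. cerevisiae YJM 789 seeded 1000 cells per well; test concentration not given here.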 To be noted: higher = more signal, called active from +8 up or from −8 down.
Assay [13] in a line: S. pombe growth modifiers, basal conditions – strain 972, OD600, 24 h, no modulator, primary screen (AID 1090).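 Further: basal condition with compound alone and no growth modifier present; test concentration not given here.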 The settings on record: S. pombe 972 growth, higher = more signal, called active from +8 up or from −8 down.
The nature of assay [14]: budding yeast growth modifiers under rapamycin – strain BY4716, OD600, 96 h, primary screen (AID 1091). Further: test concentration not given here. To be noted: S. cerevisiae BY4716 + rapamycin, higher = more signal, called active from +8 up or from −8 down.
In assay [15] the target is Torsin-1A-interacting protein 2 (Homo sapiens) (UniProt Q8NFQ8). Description: small molecules binding lysate-expressed LULL1 – cell lysate, human LULL1 lysate, 635/667 nm fluorescence, primary screen (AID 1092).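 Further: probe is lysate of COS7 cells overexpressing human LULL1; score merges per-feature 667 nm fluorescence with signal-to-noise.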 The settings on record: small-molecule microarray, hLULL1 lysate binding, 635 nm fluorescence; higher = more signal.
Chain of Torsin-1A-interacting protein 2 (Homo sapiens) (Q8NFQ8 whole entry, looked up): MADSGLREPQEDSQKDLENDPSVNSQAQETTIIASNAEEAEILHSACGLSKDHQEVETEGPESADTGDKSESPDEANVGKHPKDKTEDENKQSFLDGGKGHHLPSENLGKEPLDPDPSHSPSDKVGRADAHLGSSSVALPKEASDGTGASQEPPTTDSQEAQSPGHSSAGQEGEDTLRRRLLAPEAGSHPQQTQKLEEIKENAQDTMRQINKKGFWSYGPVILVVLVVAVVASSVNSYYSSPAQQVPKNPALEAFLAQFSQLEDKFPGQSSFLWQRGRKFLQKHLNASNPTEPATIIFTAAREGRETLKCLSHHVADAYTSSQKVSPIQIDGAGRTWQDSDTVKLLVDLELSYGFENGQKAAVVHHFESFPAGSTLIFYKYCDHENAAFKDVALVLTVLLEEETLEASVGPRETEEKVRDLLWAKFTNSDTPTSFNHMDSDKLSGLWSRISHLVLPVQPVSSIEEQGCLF
A short description of assay [16]: optical density change of DRC41 E. coli – strain DRC41, OD650, 24 h, E. coli filamentation project, primary screen (AID 1093).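 Further: MC1000 strain lacking acrAB efflux and sulA so SOS filamentation is blocked; test concentration not given here.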 To be noted: E. coli DRC41 growth, higher = more signal, called active from +8 up or from −8 down.
Assay [17] can be described thus: probe aLefty2 binding to arrayed compounds – biochemical, biotinylated probe, 635/667 nm fluorescence, primary screen (AID 1094).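 Further: score merges spot fluorescence near 667 nm with spot signal-to-noise ratio.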 The settings on record: small-molecule microarray, higher = more signal.
In assay [18] the test system is Noggin (protein binding on small-molecule microarray). Put plainly: small molecules binding Noggin protein – biochemical, 635/667 nm fluorescence, primary screen (AID 1095).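 Further: score merges 667 nm feature fluorescence with signal to noise over triplicate slides.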 The settings on record: 635 nm fluorescence, higher = more signal.
Assay [19] concerns the target Neurogenic locus notch homolog protein 3 (Homo sapiens) (UniProt Q9UM47). Put plainly: small molecules binding NOTCH3 protein – biochemical, 635/667 nm fluorescence, primary screen (AID 1096). To be noted: small-molecule microarray, 635 nm fluorescence, higher = more signal.
A short description of assay [20]: probe aEGFR binding to arrayed compounds – biochemical, biotinylated probe, 635/667 nm fluorescence, primary screen (AID 1097).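 Further: probe is a biotinylated anti-EGFR antibody binding compounds printed on slides; score combines fluorescence near 667 nm and signal to noise of each spot.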 To be noted: small-molecule microarray, higher = more signal.

Chain of Pro-neuregulin-1, membrane-bound isoform (Homo sapiens) (Q02297 whole entry, looked up, the tested form may be a part, canonical isoform): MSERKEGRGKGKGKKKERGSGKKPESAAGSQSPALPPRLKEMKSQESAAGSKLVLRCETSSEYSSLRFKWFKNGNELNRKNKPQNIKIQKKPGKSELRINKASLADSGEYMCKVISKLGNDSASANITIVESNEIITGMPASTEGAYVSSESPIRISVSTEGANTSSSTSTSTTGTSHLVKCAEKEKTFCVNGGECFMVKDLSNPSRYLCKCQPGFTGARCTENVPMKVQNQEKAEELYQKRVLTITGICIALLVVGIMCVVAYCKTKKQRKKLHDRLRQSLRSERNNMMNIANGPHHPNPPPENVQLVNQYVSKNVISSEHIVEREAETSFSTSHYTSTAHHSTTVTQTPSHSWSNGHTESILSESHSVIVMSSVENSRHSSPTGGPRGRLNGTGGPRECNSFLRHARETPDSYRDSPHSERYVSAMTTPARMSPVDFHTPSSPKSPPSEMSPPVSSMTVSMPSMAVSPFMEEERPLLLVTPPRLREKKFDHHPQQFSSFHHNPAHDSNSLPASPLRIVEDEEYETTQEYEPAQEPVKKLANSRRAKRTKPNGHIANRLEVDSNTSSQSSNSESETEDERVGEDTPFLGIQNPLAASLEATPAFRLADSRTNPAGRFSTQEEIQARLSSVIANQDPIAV
Chain of Neurogenic locus notch homolog protein 2 (Homo sapiens) (Q04721 whole entry, looked up, canonical isoform): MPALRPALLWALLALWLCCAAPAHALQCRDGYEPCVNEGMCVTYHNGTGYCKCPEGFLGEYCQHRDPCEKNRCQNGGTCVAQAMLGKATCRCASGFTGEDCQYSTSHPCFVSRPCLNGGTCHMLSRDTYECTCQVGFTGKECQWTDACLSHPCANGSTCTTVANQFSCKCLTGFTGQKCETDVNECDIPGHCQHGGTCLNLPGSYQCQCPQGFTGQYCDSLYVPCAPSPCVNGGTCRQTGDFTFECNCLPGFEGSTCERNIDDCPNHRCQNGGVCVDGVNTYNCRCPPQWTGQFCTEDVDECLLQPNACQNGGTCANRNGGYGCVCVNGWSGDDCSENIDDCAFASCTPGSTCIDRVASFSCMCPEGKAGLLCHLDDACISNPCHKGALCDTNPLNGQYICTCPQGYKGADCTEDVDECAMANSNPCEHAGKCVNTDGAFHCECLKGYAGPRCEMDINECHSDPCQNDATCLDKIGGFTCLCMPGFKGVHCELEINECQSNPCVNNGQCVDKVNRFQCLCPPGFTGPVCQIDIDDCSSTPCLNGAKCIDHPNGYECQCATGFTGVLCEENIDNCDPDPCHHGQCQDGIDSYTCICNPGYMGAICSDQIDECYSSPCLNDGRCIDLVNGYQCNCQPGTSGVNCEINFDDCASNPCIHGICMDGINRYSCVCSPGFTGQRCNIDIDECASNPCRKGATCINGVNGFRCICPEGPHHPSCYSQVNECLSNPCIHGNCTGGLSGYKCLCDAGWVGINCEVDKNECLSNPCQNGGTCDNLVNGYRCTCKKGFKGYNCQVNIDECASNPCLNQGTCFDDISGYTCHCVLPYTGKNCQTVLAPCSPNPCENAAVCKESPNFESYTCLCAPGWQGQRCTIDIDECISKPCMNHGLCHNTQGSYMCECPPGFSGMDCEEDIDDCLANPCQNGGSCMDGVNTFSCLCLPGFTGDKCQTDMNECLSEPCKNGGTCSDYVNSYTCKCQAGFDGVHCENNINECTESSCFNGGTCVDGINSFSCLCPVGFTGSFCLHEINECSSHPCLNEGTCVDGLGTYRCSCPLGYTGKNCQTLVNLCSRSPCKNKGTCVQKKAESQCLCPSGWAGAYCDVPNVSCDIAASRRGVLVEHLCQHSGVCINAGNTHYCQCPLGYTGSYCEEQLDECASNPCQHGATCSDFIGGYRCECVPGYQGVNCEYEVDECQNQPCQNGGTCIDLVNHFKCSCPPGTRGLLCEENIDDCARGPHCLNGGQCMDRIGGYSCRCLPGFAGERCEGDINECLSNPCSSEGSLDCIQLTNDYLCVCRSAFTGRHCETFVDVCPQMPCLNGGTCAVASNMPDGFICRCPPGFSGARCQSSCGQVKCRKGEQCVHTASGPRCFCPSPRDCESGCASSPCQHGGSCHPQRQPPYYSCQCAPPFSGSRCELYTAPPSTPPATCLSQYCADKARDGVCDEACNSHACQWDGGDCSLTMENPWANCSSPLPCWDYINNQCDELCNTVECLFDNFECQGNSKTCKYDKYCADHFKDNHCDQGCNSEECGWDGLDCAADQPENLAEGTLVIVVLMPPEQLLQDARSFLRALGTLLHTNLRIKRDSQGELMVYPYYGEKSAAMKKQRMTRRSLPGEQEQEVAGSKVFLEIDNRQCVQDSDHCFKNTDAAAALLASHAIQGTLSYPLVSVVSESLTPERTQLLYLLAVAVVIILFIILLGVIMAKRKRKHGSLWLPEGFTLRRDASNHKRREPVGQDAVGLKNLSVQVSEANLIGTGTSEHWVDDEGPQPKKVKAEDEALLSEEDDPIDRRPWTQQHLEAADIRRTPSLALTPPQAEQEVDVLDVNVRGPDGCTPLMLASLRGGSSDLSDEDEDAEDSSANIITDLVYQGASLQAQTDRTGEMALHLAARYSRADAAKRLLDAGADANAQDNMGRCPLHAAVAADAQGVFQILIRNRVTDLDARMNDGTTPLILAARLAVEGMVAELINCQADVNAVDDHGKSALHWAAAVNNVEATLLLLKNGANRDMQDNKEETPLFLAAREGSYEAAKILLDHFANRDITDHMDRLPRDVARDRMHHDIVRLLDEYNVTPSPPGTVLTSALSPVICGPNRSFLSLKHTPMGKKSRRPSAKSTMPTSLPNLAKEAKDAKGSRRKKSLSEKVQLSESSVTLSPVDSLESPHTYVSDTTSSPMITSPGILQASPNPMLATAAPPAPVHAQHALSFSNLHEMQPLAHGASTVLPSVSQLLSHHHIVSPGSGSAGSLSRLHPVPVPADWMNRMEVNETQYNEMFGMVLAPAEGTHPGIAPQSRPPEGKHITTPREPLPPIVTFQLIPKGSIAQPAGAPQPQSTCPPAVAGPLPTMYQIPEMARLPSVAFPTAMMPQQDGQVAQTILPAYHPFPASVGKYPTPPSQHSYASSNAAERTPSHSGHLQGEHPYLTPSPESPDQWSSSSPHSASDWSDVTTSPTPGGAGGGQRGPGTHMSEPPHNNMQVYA

For the molecule `COc1cccc(-c2cccc(=O)o2)c1`, the composite z-score in assay [1] is 0.782; in assay [2], -0.387; in assay [3], 0.338; in assay [4], 0.143; in assay [5], 0.0405; in [6], 0.851. Also, the composite z-score in [7] was 0.322; in [9], 0.807; in assay [10], -0.236; in assay [11], 0.274; in assay [15], -0.33; in assay [17], 0.716. The composite z-score is 0.335 in [18], -0.476 in assay [19] and 0.08 in assay [20]. The z-score in [8] is 5.22 (inactive); in [12], -1.24 (inactive); in [13] it was -3.46 (inactive); in assay [14], 1.42 (inactive); in [16], 0.696 (inactive).

Turning to `COc1ccccc1CN1C(=O)c2ccccc2[C@@]2(Cc3ccccc3N(CC(C)C)C2=O)[C@@H]1c1ccc(CO)cc1`, the composite z-score in assay [1] was -0.211; in assay [2], -0.44; in [3], -0.0543; in assay [4], 0.134; in [5], -0.304; in assay [6] it was -0.0503. Besides, the composite z-score was -0.738 in [7]; -0.595 in [9]; -0.0994 in assay [10]; 0.545 in [11]; -0.359 in [15]; -0.122 in assay [17]. For the same molecule, the results for the composite z-score in [18], in [19] and in assay [20] were -0.19, -0.285 and -0.127, respectively. Moreover, the z-score is -0.0845 (inactive) in assay [8]; -0.928 (inactive) in assay [12]; 0.189 (inactive) in [13]; -1.03 (inactive) in [14]; -0.0514 (inactive) in assay [16].

Consider `C[N+](C)(C)CCCCNC(=O)[C@@H]1C[C@@H]2C(=O)N[C@@H](Cc3ccccc3)C(=O)N2[C@@H]1c1cccc(OCCO)c1`, for which the composite z-score is 0.241 in [1]; -0.108 in assay [2]; -0.147 in assay [3]; 0.394 in [4]; -0.39 in assay [5]; 1.01 in assay [6]. The composite z-score in assay [7] was 1.14; in [9] it was -0.253; in assay [10], -0.195; in assay [11] it was 0.402; in assay [15], 1.42; in assay [17] it was -0.0333. Moreover, the composite z-score in assay [18] is 0.692; in assay [19], -0.0417; in [20], -0.169. For the same molecule, the z-score in assay [8] was 1.51 (inactive); in assay [12] it was 0.534 (inactive); in assay [13] it was -0.642 (inactive); in assay [14], -1.14 (inactive); in [16], 1.07 (inactive).
